Here are results for 38 compounds from the supplement of paper PMC6763611.

The test system of the test is Plasmodium falciparum NF54. In words: growth inhibition relative to untreated control; higher = more inhibition. To be noted: 1 µM; MM + chorismate end-products (CM screening medium); 72 h. The procedure, abridged:
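P. falciparum NF54 ring stages (1% hematocrit, 1% parasitemia, 100 μL/well in 96-well half-area dark plates) were exposed for 72 h at 37 °C to single 5 μM or 1 μM doses of Pathogen Box compounds. The medium was minimal RPMI or minimal RPMI plus chorismate end-products (2.2 μM folate, 7.3 μM pABA, 7.3 μM pHBA, 111 μM tyrosine, 90 μM phenylalanine, tryptophan). Growth inhibition was read by SYBR Green, normalised to untreated controls, with uninfected erythrocytes as background.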
Regarding `c1csc(-c2cnc3sc(NCC4CCOCC4)nn23)c1`, the growth inhibition is 60.9%.
To `Cc1nc(-c2cccc(NCc3ccccc3)c2)[nH]c1C` belongs 63.5%; to `O=C1N(Cc2cc3ccccc3s2)CC2CN(Cc3ccccc3)CCN12` (stereo not drawn), 97.5%; to `Cc1cc(NC(=O)c2ccc(Oc3ccc(Cl)cc3O)o2)no1`, 8.1%.
To `c1ccc(C[C@@H]2CN(c3nccc(Oc4ccc(-n5ccnc5)cc4)n3)CCN2)cc1` belongs 98.3%; to `O=C(NC1CCN(c2ccnc3ccccc23)C1)c1cccc(C(F)(F)F)c1` (stereo not drawn), 80.7%; to `NC(CC(=O)c1ccc(Cl)cc1Cl)C(Cl)(Cl)Cl` (stereo not drawn), under 0%.
In the case of `CC(C)n1ncc2c(C(=O)NCC(c3cccs3)N3CCOCC3)cc(-c3ccccc3)nc21` (stereo not drawn) it was 10%.
Take `NCCC(O)C(=O)N[C@@H]1C[C@H](N)[C@@H](OC2O[C@H](CN)[C@@H](O)[C@H](O)[C@H]2O)[C@H](O)C1OC1O[C@H](CO)[C@@H](O)[C@H](N)[C@H]1O` (stereo partly drawn): the growth inhibition came out at 46%.
In the case of `COc1ccc(C2(C(=O)Nc3ccc(Br)cc3)CCCC2)cc1` it was 15.3%; in that of `NCC(c1cccs1)S(=O)(=O)c1ccccc1` (stereo not drawn), 36.2%; in that of `CC1=NN(c2nc3ccccc3s2)C(=O)C1Cc1cccc2ccccc12` (stereo not drawn), under 0%.
To `COc1ccccc1C(C)NCC(=O)Nc1cc(C(F)(F)F)ccc1Cl` (stereo not drawn) belongs 86.1%; to `CCc1cc(=O)n(C)c(SC(C)C(=O)Nc2ccc(F)cc2)n1` (stereo not drawn), under 0%.
With `Nc1ncnc2c1c(-c1cnc3ccccc3c1)nn2CC1CCNCC1`, the growth inhibition is 22.7%.
With `Cc1ccc(S(=O)(=O)N2CCN(C(=O)c3cc(-c4ccccc4)n[nH]3)CC2)cc1`, the growth inhibition is 94.2%.
In the case of `O=C(NCCc1c[nH]c2ccccc12)c1cc2ccccc2oc1=O` it was 20.7%.
In the case of `Cc1cc(Nc2ccncc2)n2nc(C)c(-c3ccccc3Cl)c2n1` it was 95.7%; in that of `O=[N+]([O-])c1cn2c(n1)OC[C@@H](OCc1ccc(OC(F)(F)F)cc1)C2`, 36.9%; in that of `Cc1cc(C)n2nc(C(=O)Nc3cc(C(F)(F)F)ccc3N3CCOCC3)nc2n1`, 82.6%.
As to `CCC(Sc1nc2ccccc2o1)C(=O)Nc1nccs1` (stereo not drawn), the growth inhibition stood at 66.4%.
To `FC(F)(F)c1ccc(N(c2cccnc2)C2CCN(c3ccc(C(F)(F)F)cn3)CC2)cc1` belongs 60.2%; to `COc1ccc(-c2cncc3ccc(C(=O)NCCCn4ccnc4)nc23)cc1`, 22.9%.
In the case of `CC(=O)NC[C@H]1CN(c2ccc(N3CCSCC3)c(F)c2)C(=O)O1` it was 21.8%; in that of `CCc1nc2ccc(C(=O)NCc3ccc4c(c3)OCO4)cn2c1N(C)Cc1cccs1`, 21.4%.
In the case of `COc1cccc(OCC(=O)c2ccc(Br)cc2)c1` it was under 0%; in that of `CC(C)n1nc(-c2cc3c(Cl)cccc3[nH]2)c2c(N)ncnc21`, 50.4%.
Turning to `O=C(NCc1cc(Cl)cc(Cl)c1)c1c(C(F)(F)F)nc2ccccn12`, the growth inhibition was determined as 2.45%.
Regarding `CC(=O)NCC1CN(c2ccc(-c3ccc(CO)cc3)c(F)c2)C(=O)O1` (stereo not drawn), the growth inhibition was under 0%.
Regarding `Cc1ccc(-c2nc(CN(Cc3ccccn3)C(C)C)cs2)o1`, the growth inhibition was 47.7%.
Take `CS(=O)(=O)Cc1nc2ccccc2oc1=O`: the growth inhibition is under 0%.
In the case of `COc1ccc(Cl)cc1NC(=O)CN(C)C(=O)c1cnn(-c2ccccc2)n1` it was 98.1%.
To `CCOc1ccccc1NC(C)C(=O)Nc1cc(C(F)(F)F)ccc1N1CCOCC1` (stereo not drawn) belongs 76%; to `CNC1C(OC2C(OC3C(O)C(O)C(N=C(N)N)C(O)C3N=C(N)N)OC(C)C2(O)C=O)OC(CO)C(O)C1O` (stereo not drawn), 20.4%.
In the case of `O=C(c1cc2ccccc2o1)N1CCN(Cc2ccc3c(c2)OCO3)CC1` it was 15.1%.
Turning to `CC1COC2(CCN(c3nc(=O)c4cc(C(F)(F)F)cc([N+](=O)[O-])c4s3)CC2)O1` (stereo not drawn), the growth inhibition is 6.95%.
In the case of `CC(C)/N=c1\cc2n(-c3ccc(Cl)cc3)c3ccccc3nc-2cc1Nc1ccc(Cl)cc1` it was 91.5%.
In the case of `CCCn1c(NC(=O)c2ccc3ccccc3n2)nc2ccccc21` it was 38.2%.
